# About 79,000 compounds went through this panel and 15% of them were active in at least one assay; those are over-represented in the sample as a whole. A number with no mark means an inactive call. The source made the active and inactive calls. Cut-off read from the data, not from the text of the source: active = growth inhibition above about 70%; inactive = the rest.
# How the values were obtained:
# [1] = NCI Yeast Anticancer Drug Screen. Data for the rad50 strain (AID 155);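 note: 0% = growth of vehicle-only cultures of the same strain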; conditions: S. cerevisiae rad50 strain growth inhibition, hits give high values
# Procedure, shortened: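 Growth of the mutant yeast was measured after compound exposure and referenced to vehicle-treated cultures.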
# [2] = NCI Yeast Anticancer Drug Screen. Data for the mec2-1 strain (AID 157); conditions: S. cerevisiae mec2-1 strain, hits give high values
# Procedure, shortened: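 Using mec2-1 yeast: add compound, measure growth, express inhibition versus vehicle-treated cultures.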
# [3] = NCI Yeast Anticancer Drug Screen. Data for the sgs1 mgt1 strain (AID 161);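 note: 0% = growth of cultures given vehicle only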; conditions: S. cerevisiae sgs1 mgt1 strain, hits give high values
# Procedure, shortened: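 This yeast growth screen uses a strain with defined DNA-repair lesions; compound-treated growth is compared with vehicle-treated growth.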
# [4] = NCI Yeast Anticancer Drug Screen. Data for the cln2 rad14 strain (AID 165);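 note: 0% = growth equal to vehicle treated cultures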; conditions: S. cerevisiae cln2 rad14 strain, hits give high values
# Procedure, shortened: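 Yeast strain cln2 rad14, bearing defects in cell cycle control and DNA repair, serves as the test system; values reflect growth inhibition compared with vehicle.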
# [5] = NCI Yeast Anticancer Drug Screen. Data for the bub3 strain (AID 167); conditions: S. cerevisiae bub3 mutant strain, hits give high values
# Procedure, shortened: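 Whole-cell yeast assay. The mutant strain was incubated with compounds, and growth inhibition was determined by comparison with vehicle-treated cells.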
# [6] = NCI Yeast Anticancer Drug Screen. Data for the mlh1 rad18 strain (AID 175); conditions: S. cerevisiae mlh1 rad18 strain growth inhibition, hits give high values
# Procedure, shortened: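 Steps: expose repair-defective yeast to compound; measure growth; express inhibition against vehicle-treated controls.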
# [7] = at 5.0 µM (retest, dose inferred, filed as 0.5)
# [8] = at 50.0 µM (retest, dose inferred, filed as 5.0)
SMILES,"growth inhibition [1, 7]","growth inhibition [1, 8]",growth inhibition ([1]; at 50.0 µM),"growth inhibition [2, 7]","growth inhibition [2, 8]",growth inhibition ([2]; at 50.0 µM),"growth inhibition [3, 7]","growth inhibition [3, 8]",growth inhibition ([3]; at 50.0 µM),"growth inhibition [4, 7]","growth inhibition [4, 8]",growth inhibition ([4]; at 50.0 µM),"growth inhibition [5, 7]","growth inhibition [5, 8]",growth inhibition ([5]; at 50.0 µM),"growth inhibition [6, 7]","growth inhibition [6, 8]",growth inhibition ([6]; at 50.0 µM)
C=CC(=O)c1ccc2c(c1)OCCOCCOCCOCCOCCO2,-18%,64%,77.8% (active),4%,50%,54.5%,-13%,40%,62.8%,20%,42%,4.4%,-4%,78% (active),78% (active),0%,86% (active),59.4%
CC(=O)N1c2ccccc2Sc2c1ccc1ccccc21,10%,94% (active),96% (active),5%,95% (active),96.8% (active),11%,94% (active),96.5% (active),1%,94% (active),95% (active),6%,93% (active),94.3% (active),2%,92% (active),96.7% (active)
CC(O)C(NC(=O)OCc1ccccc1)C(=O)OC(c1ccccc1)c1ccccc1 (stereo not given),0%,95% (active),98% (active),17%,99% (active),97.8% (active),-23%,98% (active),97.5% (active),-3%,96% (active),97% (active),2%,97% (active),97.3% (active),10%,97% (active),96.5% (active)
COc1ccc2c(c1)C(=O)/C(=C/c1ccc([N+](=O)[O-])o1)CO2,15%,99% (active),97.2% (active),10%,100% (active),38.2%,33%,100% (active),98.1% (active),15%,99% (active),57.1%,15%,99% (active),89.8% (active),78% (active),99% (active),98.2% (active)
O=c1cc(CSc2ccc(Cl)cc2)occ1O,3%,32%,44.5%,-2%,17%,13.4%,3%,72% (active),87.2% (active),7%,18%,13.2%,-3%,4%,11.9%,2%,51%,55%
CCCCCCCCCCCCCC[N+]1(CC)CCCCC1,77% (active),99% (active),90.2% (active),99% (active),99% (active),91.3% (active),99% (active),100% (active),92.2% (active),84% (active),99% (active),89.8% (active),99% (active),99% (active),90.8% (active),67%,99% (active),89.5% (active)
CCN(CC)CCCOC(=O)C(c1ccccc1)C1CCCCC1 (stereo not given),4%,63%,88.5% (active),11%,71% (active),67.5%,22%,94% (active),90.7% (active),13%,41%,88.5% (active),16%,83% (active),94.1% (active),41%,97% (active),98% (active)
BrC1CCCCCC1,2%,10%,51.9%,3%,16%,34.5%,1%,22%,57.4%,6%,14%,27.4%,5%,35%,37%,6%,24%,81.7% (active)
CCC(=C(c1ccc(OCCN(C)C)cc1)c1cccc(O)c1)c1ccccc1 (mixture of isomers),34%,97% (active),86% (active),10%,99% (active),62%,44%,98% (active),96.5% (active),34%,97% (active),76.9% (active),23%,99% (active),76.5% (active),64%,98% (active),94% (active)
Cc1ccccc1NC(=O)Cc1csc(N=Nc2c(O)[nH]c3ccccc23)n1,18%,17%,-33.6%,1%,1%,-42.9%,1%,-2%,-6.95%,9%,-6%,-12.1%,25%,25%,-11.1%,15%,17%,-27.7%
CCC[CH2][Sn]([CH2]CCC)([O]C(=O)c1cc(F)ccc1F)[O][Sn]([CH2]CCC)([CH2]CCC)[O]C(=O)c1cc(F)ccc1F,83% (active),94% (active),65.3%,87% (active),97% (active),69.3%,85% (active),96% (active),63.2%,74% (active),90% (active),57.5%,93% (active),97% (active),81% (active),89% (active),96% (active),85.9% (active)
CCN(CC)C(=O)C(C)OC(C)=O (stereo not given),-1%,0%,-21.4%,2%,1%,17.6%,2%,-1%,-11.8%,-2%,-3%,-16%,2%,-5%,8.7%,1%,3%,27.1%
Cc1cc(N/N=C(\c2ccccc2)c2ccccn2)nc2ccccc12,33%,91% (active),96.9% (active),10%,91% (active),97.8% (active),14%,83% (active),96.5% (active),-7%,69%,97.6% (active),19%,90% (active),97.4% (active),25%,92% (active),97.5% (active)
O=C(/C=C(\C(=O)c1ccccc1)N(/C(=C/C(=O)c1ccccc1)C(=O)c1ccccc1)c1ccccc1)c1ccccc1,2%,30%,92.2% (active),-3%,13%,88.8% (active),-5%,30%,90.8% (active),-2%,-21%,83.5% (active),0%,34%,88.4% (active),0%,12%,92.7% (active)
Cc1nc(Nc2ccc(Cl)cc2)sc1C(=O)NNC(=O)C(=O)NN,3%,3%,80.5% (active),-19%,-8%,59.5%,-13%,9%,61.8%,-31%,-10%,64.5%,-26%,-5%,41.1%,-45%,-32%,69.5%
COc1cnc2cc3c4c(cccc4c2c1)NC3=O,87% (active),91% (active),80% (active),51%,89% (active),82.2% (active),55%,92% (active),79.7% (active),43%,83% (active),75% (active),51%,87% (active),80.8% (active),75% (active),91% (active),86% (active)
CCCCN(CCCC)CCCC(O)c1c2ccc(Cl)cc2nc2ccc(OC)cc12 (stereo not given),1%,24%,18.1%,-1%,5%,30%,26%,11%,18.9%,-3%,0%,25.6%,3%,10%,47.8%,3%,23%,70.7% (active)
CC1=C(Br)S(=O)(=O)N(c2ccccc2)C(CBr)=C1Br,57%,95% (active),19.8%,41%,97% (active),18.1%,81% (active),99% (active),16.9%,26%,95% (active),5.05%,53%,96% (active),27.7%,70% (active),93% (active),50.1%
OCCc1ccc(-n2cnc3c(Nc4ccc(Cl)cc4)ncnc32)cc1,-3%,95% (active),47.2%,-4%,95% (active),43%,-4%,91% (active),44.8%,-18%,94% (active),17.8%,7%,96% (active),83.8% (active),3%,95% (active),47%
COC(=O)c1nc(=S)[nH]c(C(=O)OC)c1C(=O)C(C)(C)C,6%,24%,-6.8%,4%,18%,-10.4%,11%,22%,-21.9%,5%,22%,45.6%,5%,26%,-25.2%,9%,20%,4.75%
